Data: PubChem BioAssay (NCI)
The panel holds about 83,000 compounds, 20% with a hit somewhere; the sample as a whole holds those more often.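 Negative percent growth values reflect cell death: -40 means 40% of the cells present at the start died, and -100 means all died.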 Active and inactive are the calls of the source. The calls were made as follows: active = growth percent below 10; inactive = the rest.

Experiments:
Experiment in all cases: NCI-60 one-dose screen, 48 h (100 = growth as untreated, 0 = no growth, -100 = all killed)
Settings in all cases: 10 µM unless noted
[1] = test system: NCI-H23 lung
[2] = test system: NCI-H226 lung
[3] = test system: NCI-H322M lung
[4] = test system: HOP-62 NSCLC
[5] = test system: NCI-H460 lung
[6] = test system: NCI-H522 lung
[7] = test system: A549/ATCC NSCLC
[8] = test system: 786-0 renal
[9] = test system: COLO 205 colon
[10] = test system: DU-145 prostate
[11] = test system: K-562 leukemia
[12] = test system: MALME-3M melanoma
[13] = test system: MDA-MB-231 breast
[14] = test system: RXF 393 renal
[15] = test system: SF-268 CNS
[16] = test system: SF-295 CNS
[17] = test system: SF-539 CNS
[18] = test system: UACC-257 melanoma
[19] = test system: M14 melanoma

Measured: growth

CCCCOc1nc2ccccc2cc1/C=C/c1cc(/C=C/c2cc3ccccc3nc2OCCCC)n(-c2ccccc2)n1
inactive: [1] 103% | [2] 95.5% | [3] 94.9% | [4] 91.2% | [5] 103% | [6] 85.8% | [7] 102% | [8] 107% | [9] 99.6% | [10] 113% | [11] 99% | [12] 104% | [13] 103% | [14] 106% | [15] 107% | [16] 114% | [17] 110% | [18] 96.4% | [19] 99.7%

CCN1C(=O)N(CC)C2C1NN=c1s/c(=C\c3ccc(Br)cc3)c(=O)n12 (centres undefined)
active: [5] 7.34% | [6] -49.9% | [9] -34.6% | [10] 6.46% | [11] 4.55% | [17] -5.08% | [19] 7.42%
inactive: [1] 29.2% | [2] 50.7% | [3] 45.5% | [4] 23.8% | [7] 19.7% | [8] 23.6% | [12] 52.2% | [13] 25.9% | [14] 40.5% | [15] 36.1% | [16] 17.4% | [18] 23.5%

O=C(NCCN1CCCCC1)n1cc(-c2ccncc2)c(-c2ccc(Cl)c(O)c2)n1
active: [12] -1.57%
inactive: [1] 83.4% | [2] 102% | [3] 119% | [4] 79% | [5] 91.5% | [6] 84.9% | [7] 98.4% | [8] 85.9% | [9] 87% | [10] 105% | [11] 89.5% | [13] 74.5% | [14] 68% | [15] 89.8% | [16] 120% | [17] 91.3% | [18] 58.9% | [19] 27.5%

Oc1c(C(Nc2ccccc2Br)c2ccccc2)ccc2cccnc12 (centres undefined)
active: [5] 5.78% | [6] -1.78% | [8] 6.91% | [19] -14.2%
inactive: [1] 22.2% | [2] 35% | [3] 24.5% | [4] 19.6% | [7] 22.6% | [9] 32.4% | [10] 28.8% | [11] 11.4% | [12] 28.1% | [13] 37.7% | [14] 37.6% | [15] 18.5% | [16] 13.6% | [17] 19.9% | [18] 14.5%

C=C(C)[C@@H]1CC[C@]2(C(=O)NC(COC(=O)C(Cl)Cl)(COC(=O)C(Cl)Cl)COC(=O)C(Cl)Cl)CC[C@]3(C)[C@H](CC[C@@H]4[C@@]5(C)CC[C@H](OC(C)=O)C(C)(C)[C@@H]5CC[C@]43C)[C@@H]12
inactive: [1] 72% | [2] 84.2% | [3] 88.8% | [4] 82.7% | [5] 15.8% | [6] 48.1% | [7] 27.7% | [8] 37.3% | [9] 36.1% | [10] 50.7% | [11] 25.2% | [12] 96.2% | [13] 54.1% | [14] 42.6% | [15] 58.8% | [16] 60.9% | [17] 76.5% | [18] 79.5% | [19] 59.9%

O=S(=O)(Nc1ccc2ccccc2c1)N1CCCCC1
inactive: [1] 56.6% | [2] 75.9% | [3] 92.8% | [4] 62.9% | [5] 65.5% | [7] 68.9% | [8] 70.3% | [9] 69.9% | [10] 78.4% | [11] 41.4% | [12] 63.3% | [13] 71.8% | [14] 68.3% | [15] 61.3% | [16] 64% | [17] 70.2% | [18] 61.1% | [19] 38.6%
active: [6] 2.32%

COc1cccc(NC(=O)OC(C)C)c1
inactive: [1] 98.7% | [2] 107% | [3] 99% | [4] 103% | [5] 105% | [6] 90.9% | [7] 94.7% | [8] 104% | [9] 103% | [10] 103% | [11] 88.1% | [12] 94.5% | [13] 116% | [14] 109% | [15] 108% | [16] 108% | [17] 106% | [18] 108% | [19] 112%

COc1ccc2nc3ccccc3c(NCc3ccc(Cl)cc3)c2c1
inactive: [1] 28.3% | [2] 48.8% | [3] 24.6% | [4] 42.4% | [5] 12.5% | [6] 34.7% | [7] 23.6% | [10] 21.5% | [13] 24.3% | [15] 53.5% | [16] 25.8%
active: [8] -76.9% | [9] -61.9% | [11] -30.2% | [12] -81.6% | [14] -24.2% | [17] -5.77% | [18] -52.2% | [19] -86.1%

CC(=O)OC[C@H]1O[C@@H](n2c(=O)cc(N)[nH]c2=O)C(OC(C)=O)[C@@H]1OC(C)=O (some centres undefined)
inactive: [1] 98.5% | [2] 90.6% | [3] 105% | [4] 95% | [5] 107% | [6] 100% | [7] 97.7% | [8] 102% | [9] 115% | [10] 108% | [11] 108% | [12] 98.4% | [13] 107% | [14] 104% | [15] 97.9% | [16] 94.2% | [17] 98% | [18] 98% | [19] 91.3%

CC(C)=CC[C@@H]1CC2(CC=C(C)C)C(=O)C(OC3(C(=O)c4ccccc4)C(=O)C4(CC=C(C)C)C[C@@H](CC=C(C)C)C(C)(C)C(CC=C(C)C)(C4=O)C3=O)(C(=O)c3ccccc3)C(=O)C(CC=C(C)C)(C2=O)C1(C)C (some centres undefined)
inactive: [1] 10.3% | [8] 11.6% | [15] 14.5%
active: [2] -4.96% | [3] 3.49% | [4] 0.307% | [5] -9.89% | [6] -28.8% | [7] 6% | [9] -22.3% | [10] 2.13% | [11] 4.86% | [12] -28.8% | [13] -11.3% | [14] 4.28% | [16] -13.4% | [17] -18.5% | [18] -19.7% | [19] -2.59%

CC(C)(C)[Si](C)(C)OC1[C@@H](O[Si](C)(C)C(C)(C)C)[C@@H](CNC(=O)NC(=O)NC(=O)CI)O[C@H]1n1cnc2c(NC(=O)Nc3ccccc3)ncnc21 (some centres undefined)
inactive: [2] 108% | [3] 111% | [5] 78.8% | [7] 65.5% | [9] 45.2% | [10] 90.7% | [11] 52.3% | [15] 26.4% | [18] 105% | [19] 73.1%
active: [1] -51.8% | [4] 2.91% | [6] -80.4% | [8] 7.17% | [12] -83.3% | [13] -49.7% | [14] -5.13% | [16] -56.8% | [17] -63.2%

O=C1/C=C/[C@@H](O)[C@@H]2C[C@@H](O)C[C@H]2/C=C/CCC[C@H]([C@@H](O)CO)O1
inactive: [1] 93% | [2] 106% | [3] 91.9% | [4] 108% | [5] 115% | [6] 92.8% | [7] 96.1% | [8] 50.3% | [9] 94.3% | [10] 135% | [11] 95.2% | [12] 64.4% | [13] 91.6% | [14] 24.9% | [15] 60.8% | [16] 87.7% | [17] 74.3% | [18] 69.3% | [19] 68.8%

O=C(CCCCCCN1CC(=O)N2[C@@H](c3ccc(Cl)c(Cl)c3)c3[nH]c4ccccc4c3C[C@H]2C1=O)NO
inactive: [1] 54% | [2] 84.8% | [3] 53.5% | [4] 54.1% | [5] 39.1% | [6] 17.8% | [7] 79.9% | [8] 71.8% | [9] 58.9% | [10] 56.7% | [11] 17.9% | [12] 40% | [13] 44.4% | [14] 36.5% | [15] 74.7% | [16] 61.8% | [17] 52% | [18] 65.5% | [19] 50.6%

CC(=O)Cc1ccccn1
inactive: [1] 104% | [2] 98% | [3] 110% | [4] 108% | [5] 105% | [6] 92.5% | [7] 104% | [8] 101% | [9] 133% | [10] 107% | [11] 100% | [12] 106% | [13] 105% | [14] 119% | [15] 98.7% | [16] 84.1% | [17] 99.7% | [18] 103% | [19] 102%

CN1C(=O)N(C)C2C1NN=c1s/c(=C\c3ccsc3)c(=O)n12 (centres undefined)
inactive: [1] 59.4% | [2] 46.1% | [3] 65.1% | [4] 46.8% | [5] 18.2% | [6] 26.4% | [7] 42.2% | [8] 47.6% | [9] 41.1% | [10] 74.9% | [11] 13.5% | [12] 54.3% | [13] 66.8% | [14] 51.6% | [15] 64.4% | [16] 25% | [17] 40.2% | [18] 60.9% | [19] 22.7%

NC(=S)N1N=C(c2ccc(Cl)cc2)CC1c1cc2ccccc2[nH]c1=O (centres undefined)
inactive: [1] 105% | [2] 113% | [3] 97.2% | [4] 102% | [5] 108% | [6] 84.2% | [7] 110% | [8] 98% | [9] 115% | [10] 118% | [11] 112% | [12] 93.8% | [13] 109% | [14] 123% | [15] 112% | [16] 108% | [17] 106% | [18] 111% | [19] 111%
